Data taken from PubChem BioAssay (NCATS).
Records with an inconclusive call do not appear. Activity calls are given as the source filed them. Unless noted, calls follow the shape of the full dose curve.

Tests used:
[1] = target: Glucocorticoid receptor (Homo sapiens) (UniProt P04150); test: qHTS assay for small molecule agonists of glucocorticoid receptor signaling (AID 588532; active = well fitted curve in the direction sought with a large enough effect in the signal ratio, with a control signal flat; the % refers to the signal ratio;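 also: 100% = dexamethasone at 0.1 µM and 0% = DMSO only wells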); conditions: HeLa MMTV-bla, beta-lactamase ratio, agonist, 18 h; activation: stronger effect = higher value, percent of dexamethasone control, DMSO zero
Method in brief: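 HeLa GRE-bla reporter cells; 18 h compound exposure at 37 C; 2 h CCF4 loading at room temperature; fluorescence at 460 and 530 nm; EC50 by Hill equation.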

[2] = target: Peroxisome proliferator-activated receptor delta (Homo sapiens) (UniProt Q03181); test: qHTS assay for small molecule agonists of peroxisome proliferator-activated receptor delta signaling (AID 588534);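 also: 0% = DMSO basal wells and 100% = positive control agonist at 10 µM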
Method in brief: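 EC50 and efficacy values derive from Hill fits of a concentration series in a beta-lactamase reporter cell assay. Exposure is 18 hrs at 37 C, with CCF4 fluorescence as the readout.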

[3] = qHTS assay for small molecule antagonists of peroxisome proliferator-activated receptor delta signaling (AID 588535; active = well fitted inhibition curve with a large enough effect in the signal ratio, with a control signal flat, not every such curve was filed as active; the % refers to the signal ratio;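 as to max response: cells co-treated with a PPAR-delta agonist as stimulator during compound exposure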); conditions: HEK293T PPARd-UAS-bla, beta-lactamase FRET ratio, 18 h; 460 nm channel
Method in brief: (§1)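 Beta-lactamase reporter read-out (405 nm excitation, 460/530 nm emission) after CCF4 loading for 2 hrs at RT. HEK293T PPAR-delta-UAS-bla cells, 2% charcoal/dextran FBS, compounds for 18 hrs at 37 C. Hill fit gave IC50 and efficacy.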

[4] = target: Peroxisome proliferator-activated receptor delta (Homo sapiens) (UniProt Q03181); test: as above
Method in brief: as §1

[5] = target: Peroxisome proliferator-activated receptor gamma (Homo sapiens) (UniProt P37231); test: qHTS assay for small molecule agonists of peroxisome proliferator-activated receptor gamma signaling (AID 588536; active = well fitted curve in the direction sought with a large enough effect in the signal ratio, with a control signal flat, not every such curve was filed as active; the % refers to the signal ratio;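 also: 0% = DMSO basal wells and 100% = rosiglitazone at 2 µM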)
Method in brief: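 Using GeneBLAzer HEK293 cells, response was quantified by CCF4 fluorescence and normalized between basal DMSO (0%) and rosiglitazone 2 uM (100%); curves yielded half-maximal stimulation concentration and efficacy.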

[6] = target: Peroxisome proliferator-activated receptor gamma (Homo sapiens) (UniProt P37231); test: qHTS assay for small molecule antagonists of peroxisome proliferator-activated receptor gamma signaling (AID 588537; active = well fitted inhibition curve with a large enough effect in the signal ratio, with a control signal flat, not every such curve was filed as active; the % refers to the signal ratio;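 also: reporter cells co-stimulated with 50 nM rosiglitazone agonist during compound treatment; % of control where 0% means no effect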)
Method in brief: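 Read-out: CCF4 fluorescence (ex 405, em 460/530 nm) after 2 h at RT. Cells were HEK293 carrying a UAS-bla reporter and treated 16 h at 37 C with compound plus rosiglitazone (50 nM final). Normalized to rosiglitazone and DMSO.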

[7] = target: Vitamin D3 receptor (Homo sapiens) (UniProt P11473); test: qHTS assay for small molecule antagonists of vitamin D receptor signaling (AID 588541);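 also: receptor activated by calcitriol during compound treatment; series mostly up to about 77 µM; % is scaled to controls: 0 for no effect and ±100 for the full control effect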
Method in brief: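 VDR-UAS-bla HEK293T cells in 2% charcoal-stripped FBS were stimulated with 1-alpha,25-dihydroxyvitamin D3 (3 nM final) plus compound for 16 h at 37 C. The beta-lactamase CCF4 readout was normalized to 50 nM agonist and DMSO, and Hill fits gave IC50.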

[8] = target: Vitamin D3 receptor (Homo sapiens) (UniProt P11473); test: qHTS assay for small molecule agonists of vitamin D receptor signaling (AID 588543);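 also: 0% = DMSO basal and 100% = reference agonist control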
Method in brief: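 Reporter cells (HEK293T, VDR-UAS-bla) were seeded in medium with 2% charcoal-stripped serum and incubated 5 h, then compounds in concentration series were added for 16 h at 37 °C. Stimulation was scaled between DMSO basal and 50 nM 1α,25-dihydroxyvitamin D3.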

[9] = qHTS assay for small molecule agonists of retinoid X receptor alpha signaling (AID 588544); conditions: HEK293T RXRa-UAS-bla, beta-lactamase reporter, 18 h; 530 nm emission;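 as to activation: 0% = DMSO basal wells and 100% = reference agonist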
[10] = target: Retinoic acid receptor RXR-alpha (Homo sapiens) (UniProt P19793); test: as above
[11] = target: Thyroid hormone receptor beta (Homo sapiens) (UniProt P10828); test: qHTS assay for small molecule agonists of thyroid hormone receptor beta signaling (AID 588545)
Method in brief: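 Agonist activity was read as beta-lactamase CCF4 fluorescence (405 ex, 460/530 em), scaled between DMSO (0%) and 10 nM T3 (100%), then Hill-fitted for EC50 and efficacy. HEK 293 TR-UAS-bla cells in 2% charcoal/dextran FBS medium were exposed 18 h at 37 C.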

[12] = qHTS assay for small molecule antagonists of retinoid X receptor alpha signaling (AID 588546; active = well fitted inhibition curve with a large enough effect in the signal ratio, with a control signal flat, not every such curve was filed as active; the % refers to the signal ratio;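 also: cells stimulated with 9-cis-retinoic acid as agonist; % is scaled to controls: 0 for no effect and ±100 for the full control effect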); conditions: HEK293T RXRa-UAS-bla, beta-lactamase ratio, antagonist mode; measured here: W530 green channel, cytotoxicity proxy
Method in brief: (§2)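 Beta-lactamase reporter inhibition, read as CCF4 fluorescence ratio (ex 405, em 460/530 nm) after 2 h at RT. HEK293T UAS-bla cells, 2500/well, were stimulated with 9-cis-RA at 500 or 100 nM final alongside test compound for 18 h at 37 C.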

[13] = target: Retinoic acid receptor RXR-alpha (Homo sapiens) (UniProt P19793); test: as above; conditions: HEK293T RXRa-UAS-bla, beta-lactamase ratio, antagonist mode
Method in brief: as §2

[14] = target: Thyroid hormone receptor beta (Homo sapiens) (UniProt P10828); test: qHTS assay for small molecule antagonists of thyroid hormone receptor beta signaling (AID 588547; active = well fitted inhibition curve with a large enough effect in the signal ratio, with a control signal flat, not every such curve was filed as active; the % refers to the signal ratio;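 also: cells stimulated with 0.4 nM T3 agonist during compound exposure; series mostly up to about 77 µM; % is scaled to controls: 0 for no effect and ±100 for the full control effect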); conditions: TR-UAS-bla HEK293, beta-lactamase ratio, antagonist mode, 18 h
Method in brief: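 TR-UAS-bla GripTite HEK293 cells in 2% charcoal/dextran FBS medium; compounds 0.59 nM to 92 uM with T3 at 0.4nM final, 18 h at 37 C. Beta-lactamase read by CCF4 fluorescence (460/530 nm); Hill fits gave IC50 and efficacy.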

[15] = qHTS assay for small molecule agonists of the antioxidant response element (ARE) signaling pathway (AID 651741; active = well fitted activation curve with a large enough effect in the signal ratio; the % refers to the signal ratio; also: potency is read from the fitted curve at half-maximal effect; as to activation: % of control where 0% means no effect)
Method in brief: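 HepG2 ARE-bla reporter cells, 2,000/well; 5 h settle at 37 C/5% CO2; compound pin transfer (23 nL, DMSO); 16 h at 37 C; LiveBLAzer B/G FRET substrate, 2 h RT; fluorescence intensity read.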

[16] = qHTS assay for small molecule activators of the p53 signaling pathway (AID 651743; active = well fitted activation curve with a large enough effect in the signal ratio, not every such curve was filed as active; the % refers to the signal ratio; also: series mostly up to about 92 µM; % of control where 0% means no effect); conditions: HCT-116 p53RE-bla, beta-lactamase FRET ratio, 16 h; activation: stronger effect = higher value
Method in brief: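 Reporter: beta-lactamase driven by p53 response elements, stably integrated in HCT-116 cells. Cells seeded at 4,000/well, 5 h preincubation, compound (DMSO) 16 h at 37 C; B/G FRET substrate 2 h RT; fluorescence intensity read.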

[17] = qHTS assay for environmental chemicals that activate the Aryl hydrocarbon Receptor (AhR) signaling pathway (AID 651777; active = well fitted curve in the direction sought with a large enough effect; an effect the other way counts as inactive or inconclusive; also: % of control where 0% means no effect; nearly all actives have a fitted effect of over 15% in size); conditions: 1A2-DRE human hepatoma cells, luciferase, 24 h; activation: stronger effect = higher value
Method in brief: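 1A2-DRE human hepatoma reporter line; 1,200 cells/well; cmpd or DMSO 24 h, 37 C/5% CO2; One-Glo 30 min RT; luciferase lum.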

[18] = target: Peroxisome proliferator-activated receptor alpha (Homo sapiens) (UniProt Q07869); test: qHTS assay for small molecule agonists of the peroxisome proliferator-activated receptor alpha (PPARalpha) signaling pathway (AID 651778; active = well fitted curve in the direction sought with a large enough effect; an effect the other way counts as inactive or inconclusive; also: % of control where 0% means no effect); conditions: PathHunter PPARalpha complementation, chemiluminescence, 6 h; max response: stronger effect = higher value
Method in brief: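 Enzyme-fragment complementation assay in which ligand-bound PPARalpha translocates and forms an active enzyme that generates chemiluminescence. Cells were plated overnight, exposed to compound for 6 hr at 37 C, and then given detection reagent for 60 min at room temperature.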

[19] = qHTS assay for small molecule agonists of the antioxidant response element (ARE) signaling pathway measured by Nrf2-dependant transcriptional activity (AID 720636; active = well fitted curve in the direction sought with a large enough effect in the repeat runs; an effect the other way counts as inactive or inconclusive;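 also: HepG2 cells with an ARE-driven luciferase reporter; % of control where 0% means no effect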)
Method in brief: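 Cells: ARE-luc HepG2 with Nrf2-responsive luciferase. Medium contained 1% dialyzed FBS. Compound exposure lasted 16 hr at 37 C and 5% CO2, followed by ONE-Glo luciferase detection.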

[20] = qHTS assay for small molecule agonists of the antioxidant response element (ARE) signaling pathway measured by Nrf2-dependant transcriptional activity - cell viability counter screen (AID 720653; active = well fitted curve in the direction sought with a large enough effect in the repeat runs; an effect the other way counts as inactive or inconclusive; also: % is scaled to controls: 0 for no effect and ±100 for the full control effect); conditions: ARE-bla HepG2 viability, CellTiter-Glo ATP luminescence, 16 h; max response: stronger effect = lower value
Method in brief: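 ARE-bla HepG2 cells treated with compounds for 16 h at 37C; this counter screen measures viability as intracellular ATP by CellTiter-Glo luminescence after 30 min at room temperature.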

[21] = qHTS assay for cell viability of HEK293 cells (AID 743288; active = well fitted curve in the direction sought with a large enough effect; an effect the other way counts as inactive or inconclusive; also: % is scaled to controls: 0 for no effect and ±100 for the full control effect; nearly all actives have a fitted effect of over 50% in size); conditions: ATP luminescence (CellTiter-Glo), 18 h; max response: stronger effect = lower value
Method in brief: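 Viable-cell counts were inferred from luciferase-based ATP content in HEK293 cells seeded at 2,000/well, pre-incubated ≥5 h, then dosed with DMSO-solubilised compounds for 18 h at 37 C.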

[22] = target: Nuclear receptor subfamily 1 group I member 2 (Rattus norvegicus) (UniProt Q9R1A7); test: qHTS assay for small molecule activators of the rat pregnane X receptor (rPXR) signaling pathway (AID 651751; call rule not given here; also: 0% is about no effect); conditions: rPXR reporter cells, luciferase (One-Glo), 24 h
[23] = qHTS assay for small molecule activators of the human pregnane X receptor (PXR) signaling pathway (AID 720659; call rule not given here; also: 0% is about no effect)
[24] = qHTS assay for small molecule activators of the nuclear factor-kappa B (NF-kB) signaling pathway (AID 651749; active = well fitted activation curve with a large enough effect in the signal ratio; the % refers to the signal ratio; also: series mostly up to about 77 µM; % of control where 0% means no effect); conditions: NF-kB-bla ME-180 cells, beta-lactamase FRET ratio, 16 h; activation: stronger effect = higher value
Method in brief: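 NF-kB-bla ME-180 cells, 2,000/well; 23 nL compound or DMSO pinned; 16 hr, 37C/5% CO2; beta-lactamase FRET read-out.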

[25] = qHTS assay for cell viability of the p53RE-bla HCT-116 cell line (AID 743292; active = well fitted curve in the direction sought with a large enough effect; an effect the other way counts as inactive or inconclusive; also: % is scaled to controls: 0 for no effect and ±100 for the full control effect; nearly all actives have a fitted effect of over 55% in size)
Method in brief: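 HCT-116 p53RE-bla cells seeded 4,000/well; 5 h at 37 C; compound (DMSO) added; 16 h at 37 C; CellTiter-Glo added, 30 min RT; luminescence read.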

Sequence of Retinoic acid receptor RXR-alpha (Homo sapiens) (P19793 whole entry, looked up): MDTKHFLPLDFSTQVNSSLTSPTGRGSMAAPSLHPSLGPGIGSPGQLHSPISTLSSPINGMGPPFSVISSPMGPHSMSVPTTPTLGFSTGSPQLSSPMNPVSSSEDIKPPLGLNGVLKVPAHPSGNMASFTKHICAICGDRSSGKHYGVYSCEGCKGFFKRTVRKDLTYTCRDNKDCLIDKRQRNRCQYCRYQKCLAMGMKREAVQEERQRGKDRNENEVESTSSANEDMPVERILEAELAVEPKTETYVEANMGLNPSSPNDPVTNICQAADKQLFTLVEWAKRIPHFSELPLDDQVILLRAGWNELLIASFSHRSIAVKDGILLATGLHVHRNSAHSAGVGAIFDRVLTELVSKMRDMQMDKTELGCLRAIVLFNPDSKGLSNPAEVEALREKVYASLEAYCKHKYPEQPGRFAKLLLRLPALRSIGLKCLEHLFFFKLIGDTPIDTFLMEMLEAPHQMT
Sequence of Vitamin D3 receptor (Homo sapiens) (P11473 whole entry, looked up): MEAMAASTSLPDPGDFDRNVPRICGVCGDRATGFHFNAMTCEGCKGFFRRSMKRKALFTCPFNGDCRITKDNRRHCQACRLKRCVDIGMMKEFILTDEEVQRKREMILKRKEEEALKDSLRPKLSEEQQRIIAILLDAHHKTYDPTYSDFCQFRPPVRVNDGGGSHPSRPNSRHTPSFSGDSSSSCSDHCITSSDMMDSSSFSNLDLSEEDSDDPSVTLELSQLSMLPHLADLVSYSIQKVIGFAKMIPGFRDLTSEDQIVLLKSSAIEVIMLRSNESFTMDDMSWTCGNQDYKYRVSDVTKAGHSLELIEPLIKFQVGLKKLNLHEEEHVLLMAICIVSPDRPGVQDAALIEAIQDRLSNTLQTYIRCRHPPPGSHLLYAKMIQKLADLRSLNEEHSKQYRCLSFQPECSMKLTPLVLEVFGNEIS
Sequence of Peroxisome proliferator-activated receptor delta (Homo sapiens) (Q03181 whole entry, looked up): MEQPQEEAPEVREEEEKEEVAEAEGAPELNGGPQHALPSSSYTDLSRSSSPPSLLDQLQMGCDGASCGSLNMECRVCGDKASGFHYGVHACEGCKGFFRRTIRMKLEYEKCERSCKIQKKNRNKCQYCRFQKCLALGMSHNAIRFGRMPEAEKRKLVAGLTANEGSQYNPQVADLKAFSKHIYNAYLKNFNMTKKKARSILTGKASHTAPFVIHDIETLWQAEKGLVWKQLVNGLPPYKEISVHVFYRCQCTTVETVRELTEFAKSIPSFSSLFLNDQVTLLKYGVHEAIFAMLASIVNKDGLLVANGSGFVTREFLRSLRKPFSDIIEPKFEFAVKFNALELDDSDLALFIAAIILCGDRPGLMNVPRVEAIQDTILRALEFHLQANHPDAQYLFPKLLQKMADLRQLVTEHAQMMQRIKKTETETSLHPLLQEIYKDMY
Sequence of Thyroid hormone receptor beta (Homo sapiens) (P10828 whole entry, looked up): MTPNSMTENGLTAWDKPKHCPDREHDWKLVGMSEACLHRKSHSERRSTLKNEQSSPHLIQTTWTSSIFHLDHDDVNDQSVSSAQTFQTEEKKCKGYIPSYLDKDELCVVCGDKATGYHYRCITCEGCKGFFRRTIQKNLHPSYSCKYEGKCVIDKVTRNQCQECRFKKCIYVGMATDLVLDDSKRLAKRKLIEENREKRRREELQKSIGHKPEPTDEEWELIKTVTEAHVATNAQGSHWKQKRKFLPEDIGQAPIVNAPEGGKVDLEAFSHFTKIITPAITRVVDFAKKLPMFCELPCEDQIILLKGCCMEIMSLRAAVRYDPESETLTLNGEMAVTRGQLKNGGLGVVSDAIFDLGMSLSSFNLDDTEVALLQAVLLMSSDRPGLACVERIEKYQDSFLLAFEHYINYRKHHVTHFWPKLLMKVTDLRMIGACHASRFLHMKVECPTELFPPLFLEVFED
Sequence of Peroxisome proliferator-activated receptor alpha (Homo sapiens) (Q07869 whole entry, looked up, the tested form may be a part): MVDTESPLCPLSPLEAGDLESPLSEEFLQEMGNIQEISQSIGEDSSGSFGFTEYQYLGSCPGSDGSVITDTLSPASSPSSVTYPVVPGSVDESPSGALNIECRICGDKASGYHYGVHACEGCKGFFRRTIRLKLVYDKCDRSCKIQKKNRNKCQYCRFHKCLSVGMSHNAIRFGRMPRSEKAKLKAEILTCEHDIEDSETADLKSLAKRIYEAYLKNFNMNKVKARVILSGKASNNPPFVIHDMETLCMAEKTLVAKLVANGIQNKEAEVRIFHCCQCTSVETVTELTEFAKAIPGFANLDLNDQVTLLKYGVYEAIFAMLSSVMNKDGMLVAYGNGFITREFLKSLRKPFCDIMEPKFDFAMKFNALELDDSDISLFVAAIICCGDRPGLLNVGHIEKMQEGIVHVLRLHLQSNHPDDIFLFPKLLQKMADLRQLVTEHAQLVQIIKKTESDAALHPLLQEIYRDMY
Sequence of Nuclear receptor subfamily 1 group I member 2 (Rattus norvegicus) (Q9R1A7 whole entry, looked up): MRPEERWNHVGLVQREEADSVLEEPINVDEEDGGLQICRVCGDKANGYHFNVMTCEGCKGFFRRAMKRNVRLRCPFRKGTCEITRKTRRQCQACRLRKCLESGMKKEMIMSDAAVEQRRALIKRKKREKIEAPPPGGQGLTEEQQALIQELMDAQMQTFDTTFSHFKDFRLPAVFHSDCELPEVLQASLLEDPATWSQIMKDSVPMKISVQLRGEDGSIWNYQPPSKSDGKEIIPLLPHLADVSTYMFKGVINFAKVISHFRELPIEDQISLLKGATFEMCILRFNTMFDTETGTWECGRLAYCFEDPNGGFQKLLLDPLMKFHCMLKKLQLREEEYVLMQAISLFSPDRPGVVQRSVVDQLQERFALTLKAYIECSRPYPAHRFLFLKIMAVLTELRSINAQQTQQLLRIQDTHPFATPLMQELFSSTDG
Sequence of Peroxisome proliferator-activated receptor gamma (Homo sapiens) (P37231 whole entry, looked up): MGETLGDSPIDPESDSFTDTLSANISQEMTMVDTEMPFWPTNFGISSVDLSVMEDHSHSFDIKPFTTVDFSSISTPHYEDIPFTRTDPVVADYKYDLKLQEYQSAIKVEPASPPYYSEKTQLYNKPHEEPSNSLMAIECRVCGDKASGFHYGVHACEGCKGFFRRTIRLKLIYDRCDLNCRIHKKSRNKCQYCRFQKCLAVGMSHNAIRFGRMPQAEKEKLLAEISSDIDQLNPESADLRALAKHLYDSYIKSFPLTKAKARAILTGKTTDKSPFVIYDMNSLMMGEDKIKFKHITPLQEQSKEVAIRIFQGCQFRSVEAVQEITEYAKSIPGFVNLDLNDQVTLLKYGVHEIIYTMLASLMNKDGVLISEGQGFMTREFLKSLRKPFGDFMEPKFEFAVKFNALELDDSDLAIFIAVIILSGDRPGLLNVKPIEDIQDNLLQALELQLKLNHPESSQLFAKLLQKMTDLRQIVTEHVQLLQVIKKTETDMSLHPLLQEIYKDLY
Sequence of Glucocorticoid receptor (Homo sapiens) (P04150 whole entry, looked up): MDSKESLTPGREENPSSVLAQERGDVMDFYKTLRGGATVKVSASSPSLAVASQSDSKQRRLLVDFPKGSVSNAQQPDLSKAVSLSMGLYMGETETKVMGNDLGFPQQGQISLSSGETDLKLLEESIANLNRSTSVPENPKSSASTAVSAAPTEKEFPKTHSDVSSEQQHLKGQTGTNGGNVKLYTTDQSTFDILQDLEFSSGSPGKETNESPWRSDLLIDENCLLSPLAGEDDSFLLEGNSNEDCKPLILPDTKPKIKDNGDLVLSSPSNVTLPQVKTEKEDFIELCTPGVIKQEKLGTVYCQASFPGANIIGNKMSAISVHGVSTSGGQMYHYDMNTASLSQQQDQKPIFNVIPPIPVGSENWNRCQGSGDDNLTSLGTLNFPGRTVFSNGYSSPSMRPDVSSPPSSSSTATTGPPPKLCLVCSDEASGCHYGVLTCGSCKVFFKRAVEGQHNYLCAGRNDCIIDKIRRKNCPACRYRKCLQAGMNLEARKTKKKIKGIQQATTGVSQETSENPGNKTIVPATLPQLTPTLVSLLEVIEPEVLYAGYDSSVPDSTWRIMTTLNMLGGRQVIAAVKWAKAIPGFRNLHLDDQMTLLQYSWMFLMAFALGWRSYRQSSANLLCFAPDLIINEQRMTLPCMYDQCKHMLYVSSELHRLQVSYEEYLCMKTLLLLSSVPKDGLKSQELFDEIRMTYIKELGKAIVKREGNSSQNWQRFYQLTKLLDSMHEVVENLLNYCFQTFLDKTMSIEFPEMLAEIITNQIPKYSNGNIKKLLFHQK

COP(=O)(NC(C)=O)SC (stereo not drawn)
3.46%: max response [12]
-7.01%: max response [3]
4.58%: max response [9]
inactive: activation [1] -2.58% | outcome [2] | Potency [4] | Potency [5] | Potency [6] | Potency [7] | outcome [8] | Potency [10] | Potency [11] | max response [13] -12.8% | activity change % (negative = inhibition) [14] -13.5% | Potency [15] | activation [16] -0.529% | activation [17] -1.62% | max response [18] -0.657% | Potency [19] | max response [20] -8.51% | max response [21] -8.22% | max response [22] -1.19% | outcome [23]

CNP(=O)(OC)Oc1ccc(C(C)(C)C)cc1Cl (stereo not drawn)
active: Potency [15] 61.1 µM
45%: max response [3]
10.3%: max response [9]
2.01%: max response [12]
inactive: activation [1] 0.207% | outcome [2] | Potency [4] | Potency [7] | outcome [8] | Potency [10] | Potency [11] | max response [13] 11.9% | activation [16] 6.28% | activation [24] 1.2% | activation [17] 5.81% | max response [18] -2.32% | max response [20] 8.45% | max response [21] -10.1% | Potency [25] | max response [22] 11.5%
